PLK1 kinase inh: blocks human PLK1 kinase activity; recombinant PLK1 kinase, TR-FRET peptide phosphorylation; inhibition, % at 10 µM; hit rate 0.53% among 97,000; AID 619;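 active means inhibition of 50% or more in the single-concentration screen; inactive means inhibition below 50%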;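 further: 0% = DMSO max control and 100% = H-89 dihydrochloride min control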
PLK1 PBD inh: blocks phosphopeptide binding to human Plk1 polo box domain. P53350. Plk1 PBD phosphopeptide binding, fluorescence polarization. inhibition, %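 (tested at about 20 µM)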. hit rate 0.13% among 97,000. AID 693; in the data active means inhibition above about 34%, passing the limit was not always enough
PTK2B oligo ant: Pyk2 (human) oligomerization antagonism; Q14289; z-score (the deposit names both 25 µM and 10 µM); Q293 cells, Pyk2 FERM NanoBiT luminescence; stronger effect = lower value; hit rate 0.83% among 99,000;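 active means Z-score of -3 or lower, scaled per plate to the spread of control and sample wells; inactive means z-score above -3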;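 further: negative z-score means lost luminescence so less FERM oligomerization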
Target sequence (Q14289 whole entry, looked up): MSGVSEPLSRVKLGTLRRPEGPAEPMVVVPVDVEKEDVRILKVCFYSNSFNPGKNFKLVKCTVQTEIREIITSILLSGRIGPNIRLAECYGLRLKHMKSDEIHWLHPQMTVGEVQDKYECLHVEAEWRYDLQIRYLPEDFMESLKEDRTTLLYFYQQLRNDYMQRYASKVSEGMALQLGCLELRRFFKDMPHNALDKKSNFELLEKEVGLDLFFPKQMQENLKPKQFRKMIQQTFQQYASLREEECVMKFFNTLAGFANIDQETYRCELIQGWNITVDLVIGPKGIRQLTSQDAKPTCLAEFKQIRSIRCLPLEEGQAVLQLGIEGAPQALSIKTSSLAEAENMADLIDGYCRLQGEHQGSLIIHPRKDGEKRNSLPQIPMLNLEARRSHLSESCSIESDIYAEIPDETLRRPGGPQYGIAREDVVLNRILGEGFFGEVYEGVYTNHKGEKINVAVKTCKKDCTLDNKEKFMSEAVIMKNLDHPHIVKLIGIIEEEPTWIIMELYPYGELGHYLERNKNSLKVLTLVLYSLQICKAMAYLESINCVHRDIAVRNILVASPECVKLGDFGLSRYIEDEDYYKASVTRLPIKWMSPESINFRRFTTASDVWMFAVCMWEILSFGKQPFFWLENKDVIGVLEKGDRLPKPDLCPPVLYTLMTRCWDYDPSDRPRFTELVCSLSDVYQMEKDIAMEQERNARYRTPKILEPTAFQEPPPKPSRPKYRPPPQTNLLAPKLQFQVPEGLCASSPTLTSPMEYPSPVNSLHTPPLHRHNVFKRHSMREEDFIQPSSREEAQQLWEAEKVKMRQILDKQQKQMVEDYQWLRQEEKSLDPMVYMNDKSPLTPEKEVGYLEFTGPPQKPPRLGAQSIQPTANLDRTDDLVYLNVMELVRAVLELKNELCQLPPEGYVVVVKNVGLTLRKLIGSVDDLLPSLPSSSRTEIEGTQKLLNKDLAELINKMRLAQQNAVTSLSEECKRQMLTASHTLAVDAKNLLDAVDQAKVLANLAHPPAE
IL1B NFkB pot: enhances IL-1B driven NFkB nuclear translocation; HUVEC IL-1B NFkB p65 nuclear translocation imaging; activation, % at 2 µM; AID 819; hit rate 0.3% among 94,000;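 active means activation above 40%, about the mean plus 3 SD, also judged a hit on visual image review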;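 further: percent activation is computed from the nuclear over cytoplasmic p65 intensity ratio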
IL1B NFkB inh: blocks IL-1B driven NFkB nuclear translocation in HUVEC cells; HUVEC IL-1B NFkB p65 nuclear translocation imaging; inhibition, % at 2 µM; hit rate 0.43% among 94,000; AID 796;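 active means inhibition above about 30% together with a positive call from visual inspection of the well image, limit read from the data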;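 further: nuclear over cytoplasmic p65 intensity ratio measured by imaging; 0% = IL-1B stimulated DMSO wells and 100% = unstimulated DMSO wells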
HUVEC tox IL1B: toxic to HUVEC cells under IL-1B stimulation. hit rate 0.41% among 94,000. HUVEC cell count loss, Hoechst imaging, IL-1B stimulated. cell count reduction, % at 2 µM. AID 845;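 active means cell count reduction more than 3 SD above the screen-wide mean, cut at about 70% in these data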;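 further: normalized per plate to untreated control cells as the no-loss baseline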
Redox H2O2 DR: counter-screen for Plk1 PBD inhibitors: redox cycling H2O2 generation | shares compounds with PLK1 PBD inh | 120 tested, under 10 active | EC50, µM | DTT; call rule not given here
The depositor's hits bear a star; . = no result given. Most compounds without a hit are left out; they make up all but 2.2% or so of the library.

SMILES	PLK1 kinase inh	PLK1 PBD inh	PTK2B oligo ant	IL1B NFkB pot	IL1B NFkB inh	HUVEC tox IL1B	Redox H2O2 DR
COCc1[nH]nc2c1C(c1ccccc1OC)C(C#N)=C(N)O2 (configuration not stated)	.	.	0.37	.	.	.	.
CCC(Sc1nc2n[nH]c(C)c2c(=N)n1-c1cccc(Cl)c1)C(=O)NCCOC (configuration not stated)	6	43*	-0.21	3	-3	-1	>50
CS(=O)(=O)Nc1ccccc1C(=O)N1CCN(c2ccccc2)CC1	-6	-19	.	-25	25	-20	.
COCCn1c(=O)c2cc3c(=O)n(CCOC)c(=O)c3cc2c1=O	5	-5	-0.48	-1	1	-7	.
COC(=O)CNC(=O)C12CC3(C)CC(C)(CC(C)(C3)C1)C2	-9	33*	0.58	-10	10	-16	>50
CC(C)Nc1nnc(SCC(=O)c2c(N)n(Cc3ccccc3)c(=O)n(C)c2=O)s1	0	45*	0.46	-1	1	-13	>50
Cc1cc(C)c2ccc(C(=O)O)nc2c1O	30	13	0.48	9	-9	3	.
O=C(COc1ccccc1)Nc1ccc(S(=O)(=O)N2CCOCC2)cc1	-6	40*	-0.76	-2	2	-7	>50
CCNC(=O)NC(=O)C(C)OC(=O)c1cccnc1SC (configuration not stated)	-3	51*	0.21	22	-22	-3	>50
Cc1ccc(NC(=O)COC(=O)/C(=C/c2cccs2)c2cccs2)cc1S(=O)(=O)N(C)C	.	.	-2.1	.	.	.	.
CC1CCCC(NC(=O)C2CCCN2S(=O)(=O)c2cccc3nsnc23)C1C (configuration not stated)	-7	-23	.	14	-14	-23	.
c1coc(-c2nn3c(Cn4nnc5ccccc54)nnc3s2)c1	-19	-7	1.4	2	-2	-5	.
O=C(CC(=O)N1CCN(c2ccccn2)CC1)Nc1ccc2nc3n(c(=O)c2c1)CCCCC3	-6	-12	.	24	-24	-13	.
Nc1cc(-c2ccc(Br)cc2)nn1S(=O)(=O)c1cccc2nsnc12	-2	47*	.	2	-2	12	>50
Cc1ccc(N=Nc2c(N)[nH]n3c(=O)c4c(nc23)CCCC4)cc1	-6	1	.	-1	2	-9	.
O=S(=O)(c1ccc(Cl)cc1)N1CCCC1c1nc(-c2ccc(Cl)cc2)no1 (configuration not stated)	-4	41	1.2	8	-8	-4	.
CC(C)(C)NC(=O)C1N(c2cccnc2)C(=O)C2C(C(=O)Nc3ccccc3F)C3(C)C=CC21O3 (configuration not stated)	-20	-3	-0.19	5	-5	12	.
CCn1ccc(C(=O)Nc2ccc(N(C)C(C)=O)cc2)n1	-4	52*	0.4	1	-1	-6	>50
O=C1Nc2ccc([N+](=O)[O-])cc2C1(O)N1CCCCC1 (configuration not stated)	-14	57*	-0.71	1	-1	1	>50
Clc1ccc(-c2noc(COc3ccccc3)n2)cc1	.	.	0.35	.	.	.	.
CCc1ccc(NC(=O)CCn2ccnc2C)cc1	-4	-7	-0.41	6	-6	-9	.
CCc1noc(C)c1C(=O)N1CCOCC1	-5	41*	0.15	0	0	-29	>50
CCOC(=O)c1cccc2c1-c1ccccc1/C2=N/O	-1	-8	-2.4	17	-17	-129	.
CCCn1cc(SCC(=O)NCc2ccco2)c2ccccc21	-17	4	-0.52	-12	12	4	.
COc1cc(OC)cc(C(=O)NCCCN2CCOCC2)c1	-9	53*	1.4	2	-2	15	>50
SMILES	PLK1 kinase inh	PLK1 PBD inh	PTK2B oligo ant	IL1B NFkB pot	IL1B NFkB inh	HUVEC tox IL1B	Redox H2O2 DR
Cc1cccc(C)c1NC1=NC(=S)N(c2ccccc2)C12CCOC(C)(C)C2 (configuration not stated)	-3	111*	0.25	11	-11	5	>50
CCOC(=O)c1c2c(n(C)c1C)C(=O)C(=O)c1ccc(Br)cc1-2	-5	116*	-3.5*	14	-14	37	0.61*
CCn1c(SCC(N)=O)nnc1-c1ccc(S(=O)(=O)N2CCN(C)CC2)cc1	-11	44*	0.77	12	-12	-8	>50
CC(=O)c1ccc(NC(=O)c2cnn3c(C(F)F)cc(C4CC4)nc23)cc1	-10	10	0.97	1	0	6	.
Cn1cc(SCC(=O)Nc2ccc3c(c2)OCCO3)c2ccccc21	4	44*	.	12	-12	-60	>50
CC(=O)N(/N=C1\Sc2ccccc2C1=O)c1cccc(C)c1	-11	77*	-1.1	5	-5	-11	>50
CC1(C2(O)CC(c3ccccc3)ON2)CCCCC1 (configuration not stated)	-11	19	.	-1	1	-16	.
Cc1cccc(-c2nc(CS(=O)CC(=O)N3CCc4ccccc4C3)c(C)o2)c1 (configuration not stated)	-23	0	.	-7	7	-4	.
O=C(Nc1ccc(Cl)cc1)C1C2CCC3C(CCC21)C3(Cl)Cl (configuration not stated)	-18	33	-0.79	-13	13	9	.
CCC(C)c1ccc(OCCCCN2CCOCC2)cc1 (configuration not stated)	-1	17	0.01	0	-4	40	.
